# Laboratory results taken from PMC11006913.
# Changes are numbered by the printed parent chain.
# Key:
# Experiment in all cases: PBM; 200 nM protein, PBS
# Settings in all cases: dsDNA, one strand shown
# [1] = molecular target: HOXB9 (Homo sapiens, UniProt P17482 171-250, T197M)
# [2] = molecular target: HOXB9 (Homo sapiens, UniProt P17482 171-250)
# [3] = molecular target: HOXB9 (Homo sapiens, UniProt P17482 171-250, R186Q)
# [4] = molecular target: HOXA2 (Homo sapiens, UniProt O43364 129-215, R185T)
# [5] = molecular target: HOXA2 (Homo sapiens, UniProt O43364 129-215, R185K)
# [6] = molecular target: HOXA2 (Homo sapiens, UniProt O43364 129-215, Y150S)
# [7] = molecular target: HOXA2 (Homo sapiens, UniProt O43364 129-215)
# [8] = molecular target: T1, SIX6 (Homo sapiens, UniProt O95475 114-200, L167I)
# T1 sequence: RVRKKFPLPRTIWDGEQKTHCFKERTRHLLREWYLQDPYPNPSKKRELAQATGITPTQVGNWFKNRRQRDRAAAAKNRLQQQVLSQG
# [9] = molecular target: T2, SIX6 (Homo sapiens, UniProt O95475 114-200, L143V)
# T2 sequence: T1 sequence with L30V, I54L
# [10] = molecular target: T3, SIX6 (Homo sapiens, UniProt O95475 114-200, H141N)
# T3 sequence: T1 sequence with H28N, I54L
# [11] = molecular target: T4, SIX6 (Homo sapiens, UniProt O95475 114-200, T165P)
# T4 sequence: T1 sequence with T52P, I54L
# [12] = molecular target: T5, SIX6 (Homo sapiens, UniProt O95475 114-200, L167M)
# T5 sequence: T1 sequence with I54M
# [13] = molecular target: T6, SIX6 (Homo sapiens, UniProt O95475 114-200, L143M)
# T6 sequence: T1 sequence with L30M, I54L
# [14] = molecular target: T7, SIX6 (Homo sapiens, UniProt O95475 114-200, L143I)
# T7 sequence: T1 sequence with L30I, I54L
# [15] = molecular target: T8, SIX6 (Homo sapiens, UniProt O95475 114-200, T165G)
# T8 sequence: T1 sequence with T52G, I54L
# [16] = molecular target: T9, SIX6 (Homo sapiens, UniProt O95475 114-200, T139Q)
# T9 sequence: T1 sequence with T26Q, I54L
# [17] = molecular target: T10, SIX6 (Homo sapiens, UniProt O95475 114-200, T165A)
# T10 sequence: T1 sequence with T52A, I54L
# [18] = molecular target: T11, SIX6 (Homo sapiens, UniProt O95475 114-200, L167V)
# T11 sequence: T1 sequence with I54V
# [19] = molecular target: T12, SIX6 (Homo sapiens, UniProt O95475 114-200)
# T12 sequence: T1 sequence with I54L
# [20] = molecular target: T13, SIX6 (Homo sapiens, UniProt O95475 114-200, T165I)
# T13 sequence: T1 sequence with T52I, I54L
# HOXB9 (Homo sapiens, UniProt P17482 171-250, R186Q), sequence (P17482 171-250 R186Q): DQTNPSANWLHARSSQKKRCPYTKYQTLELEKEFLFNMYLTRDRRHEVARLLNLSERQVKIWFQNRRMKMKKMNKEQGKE
# HOXB9 (Homo sapiens, UniProt P17482 171-250, T197M), sequence (P17482 171-250 T197M): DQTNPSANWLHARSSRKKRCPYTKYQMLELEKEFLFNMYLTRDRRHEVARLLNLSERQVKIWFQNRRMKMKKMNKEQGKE
# HOXB9 (Homo sapiens, UniProt P17482 171-250), sequence (P17482 171-250): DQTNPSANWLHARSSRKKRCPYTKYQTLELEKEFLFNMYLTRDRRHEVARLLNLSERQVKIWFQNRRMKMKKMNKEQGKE
# HOXA2 (Homo sapiens, UniProt O43364 129-215, R185T), sequence (O43364 129-215 R185T): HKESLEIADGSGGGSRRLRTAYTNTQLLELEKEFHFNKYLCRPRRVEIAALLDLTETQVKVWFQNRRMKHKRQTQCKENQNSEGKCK
# HOXA2 (Homo sapiens, UniProt O43364 129-215), sequence (O43364 129-215): as the sequence (O43364 129-215 R185T) above, with T57R counted along it
# HOXA2 (Homo sapiens, UniProt O43364 129-215, R185K), sequence (O43364 129-215 R185K): as the sequence (O43364 129-215 R185T) above, with T57K counted along it
# HOXA2 (Homo sapiens, UniProt O43364 129-215, Y150S), sequence (O43364 129-215 Y150S): as the sequence (O43364 129-215 R185T) above, with Y22S, T57R counted along it
sequence,measurement,setting,value
CCAGACCG,binding signal,[1],"8.54 upbm affinity estimate (log intensity, higher = more binding, comparable within an allelic series)"
same,binding signal,[2],"8.51 upbm affinity estimate (log intensity, higher = more binding, comparable within an allelic series)"
same,binding signal,[3],"8.43 upbm affinity estimate (log intensity, higher = more binding, comparable within an allelic series)"
GCAGGCCC,binding signal,[1],"8.19 upbm affinity estimate (log intensity, higher = more binding, comparable within an allelic series)"
same,binding signal,[2],"8.31 upbm affinity estimate (log intensity, higher = more binding, comparable within an allelic series)"
same,binding signal,[3],"8.26 upbm affinity estimate (log intensity, higher = more binding, comparable within an allelic series)"
CCCGCGAG,binding signal,[1],"8.58 upbm affinity estimate (log intensity, higher = more binding, comparable within an allelic series)"
same,binding signal,[2],"8.45 upbm affinity estimate (log intensity, higher = more binding, comparable within an allelic series)"
same,binding signal,[3],"8.39 upbm affinity estimate (log intensity, higher = more binding, comparable within an allelic series)"
CTTGGGCC,binding signal,[1],"8.42 upbm affinity estimate (log intensity, higher = more binding, comparable within an allelic series)"
same,binding signal,[2],"8.37 upbm affinity estimate (log intensity, higher = more binding, comparable within an allelic series)"
same,binding signal,[3],"8.33 upbm affinity estimate (log intensity, higher = more binding, comparable within an allelic series)"
ACCGGGGA,binding signal,[1],"8.44 upbm affinity estimate (log intensity, higher = more binding, comparable within an allelic series)"
same,binding signal,[2],"8.19 upbm affinity estimate (log intensity, higher = more binding, comparable within an allelic series)"
same,binding signal,[3],"8.23 upbm affinity estimate (log intensity, higher = more binding, comparable within an allelic series)"
CGCCGGAC,binding signal,[1],"8.48 upbm affinity estimate (log intensity, higher = more binding, comparable within an allelic series)"
same,binding signal,[4],"7.23 upbm affinity estimate (log intensity, higher = more binding, comparable within an allelic series)"
same,binding signal,[2],"8.46 upbm affinity estimate (log intensity, higher = more binding, comparable within an allelic series)"
same,binding signal,[5],"10.4 upbm affinity estimate (log intensity, higher = more binding, comparable within an allelic series)"
same,binding signal,[3],"8.52 upbm affinity estimate (log intensity, higher = more binding, comparable within an allelic series)"
same,binding signal,[6],"10.4 upbm affinity estimate (log intensity, higher = more binding, comparable within an allelic series)"
same,binding signal,[7],"7.32 upbm affinity estimate (log intensity, higher = more binding, comparable within an allelic series)"
CCTATAAG,binding signal,[1],"9.17 upbm affinity estimate (log intensity, higher = more binding, comparable within an allelic series)"
same,binding signal,[2],"9.71 upbm affinity estimate (log intensity, higher = more binding, comparable within an allelic series)"
CCGGACGC,binding signal,[1],"8.6 upbm affinity estimate (log intensity, higher = more binding, comparable within an allelic series)"
same,binding signal,[2],"8.5 upbm affinity estimate (log intensity, higher = more binding, comparable within an allelic series)"
same,binding signal,[3],"8.59 upbm affinity estimate (log intensity, higher = more binding, comparable within an allelic series)"
CCTAGCCG,binding signal,[1],"8.53 upbm affinity estimate (log intensity, higher = more binding, comparable within an allelic series)"
same,binding signal,[2],"8.64 upbm affinity estimate (log intensity, higher = more binding, comparable within an allelic series)"
same,binding signal,[3],"8.65 upbm affinity estimate (log intensity, higher = more binding, comparable within an allelic series)"
ACCGGCCA,binding signal,[1],"8.45 upbm affinity estimate (log intensity, higher = more binding, comparable within an allelic series)"
same,binding signal,[2],"8.55 upbm affinity estimate (log intensity, higher = more binding, comparable within an allelic series)"
same,binding signal,[3],"8.63 upbm affinity estimate (log intensity, higher = more binding, comparable within an allelic series)"
CGGGCAAC,binding signal,[1],"8.62 upbm affinity estimate (log intensity, higher = more binding, comparable within an allelic series)"
same,binding signal,[2],"8.62 upbm affinity estimate (log intensity, higher = more binding, comparable within an allelic series)"
same,binding signal,[3],"8.68 upbm affinity estimate (log intensity, higher = more binding, comparable within an allelic series)"
TATAAATA,binding signal,[1],"9.81 upbm affinity estimate (log intensity, higher = more binding, comparable within an allelic series)"
same,binding signal,[2],"11.2 upbm affinity estimate (log intensity, higher = more binding, comparable within an allelic series)"
same,binding signal,[3],"10.8 upbm affinity estimate (log intensity, higher = more binding, comparable within an allelic series)"
ATGGTGTC,binding signal,[8],"9.97 upbm affinity estimate (log intensity, higher = more binding, comparable within an allelic series)"
CCACCCGC,binding signal,[8],"9.19 upbm affinity estimate (log intensity, higher = more binding, comparable within an allelic series)"
same,binding signal,[9],"9.01 upbm affinity estimate (log intensity, higher = more binding, comparable within an allelic series)"
same,binding signal,[10],"9.2 upbm affinity estimate (log intensity, higher = more binding, comparable within an allelic series)"
same,binding signal,[11],"9.04 upbm affinity estimate (log intensity, higher = more binding, comparable within an allelic series)"
same,binding signal,[12],"9.21 upbm affinity estimate (log intensity, higher = more binding, comparable within an allelic series)"
same,binding signal,[13],"9.22 upbm affinity estimate (log intensity, higher = more binding, comparable within an allelic series)"
same,binding signal,[14],"9.08 upbm affinity estimate (log intensity, higher = more binding, comparable within an allelic series)"
same,binding signal,[15],"9.26 upbm affinity estimate (log intensity, higher = more binding, comparable within an allelic series)"
same,binding signal,[16],"9.36 upbm affinity estimate (log intensity, higher = more binding, comparable within an allelic series)"
same,binding signal,[17],"9.23 upbm affinity estimate (log intensity, higher = more binding, comparable within an allelic series)"
same,binding signal,[18],"9.16 upbm affinity estimate (log intensity, higher = more binding, comparable within an allelic series)"
same,binding signal,[19],"9.18 upbm affinity estimate (log intensity, higher = more binding, comparable within an allelic series)"
same,binding signal,[20],"9.15 upbm affinity estimate (log intensity, higher = more binding, comparable within an allelic series)"
AGGCGCCC,binding signal,[8],"8.71 upbm affinity estimate (log intensity, higher = more binding, comparable within an allelic series)"
same,binding signal,[9],"8.6 upbm affinity estimate (log intensity, higher = more binding, comparable within an allelic series)"
same,binding signal,[10],"8.7 upbm affinity estimate (log intensity, higher = more binding, comparable within an allelic series)"
same,binding signal,[11],"8.77 upbm affinity estimate (log intensity, higher = more binding, comparable within an allelic series)"
same,binding signal,[12],"8.76 upbm affinity estimate (log intensity, higher = more binding, comparable within an allelic series)"
same,binding signal,[13],"8.63 upbm affinity estimate (log intensity, higher = more binding, comparable within an allelic series)"
same,binding signal,[14],"8.66 upbm affinity estimate (log intensity, higher = more binding, comparable within an allelic series)"
same,binding signal,[15],"8.66 upbm affinity estimate (log intensity, higher = more binding, comparable within an allelic series)"
same,binding signal,[16],"8.66 upbm affinity estimate (log intensity, higher = more binding, comparable within an allelic series)"
same,binding signal,[17],"8.69 upbm affinity estimate (log intensity, higher = more binding, comparable within an allelic series)"
same,binding signal,[18],"8.65 upbm affinity estimate (log intensity, higher = more binding, comparable within an allelic series)"
same,binding signal,[19],"8.6 upbm affinity estimate (log intensity, higher = more binding, comparable within an allelic series)"
same,binding signal,[20],"8.7 upbm affinity estimate (log intensity, higher = more binding, comparable within an allelic series)"
GGGGGCAA,binding signal,[8],"8.96 upbm affinity estimate (log intensity, higher = more binding, comparable within an allelic series)"
same,binding signal,[9],"9.04 upbm affinity estimate (log intensity, higher = more binding, comparable within an allelic series)"
same,binding signal,[10],"8.94 upbm affinity estimate (log intensity, higher = more binding, comparable within an allelic series)"
same,binding signal,[11],"8.98 upbm affinity estimate (log intensity, higher = more binding, comparable within an allelic series)"
same,binding signal,[12],"9.06 upbm affinity estimate (log intensity, higher = more binding, comparable within an allelic series)"
same,binding signal,[13],"8.97 upbm affinity estimate (log intensity, higher = more binding, comparable within an allelic series)"
same,binding signal,[14],"8.96 upbm affinity estimate (log intensity, higher = more binding, comparable within an allelic series)"
same,binding signal,[15],"8.89 upbm affinity estimate (log intensity, higher = more binding, comparable within an allelic series)"
same,binding signal,[16],"8.98 upbm affinity estimate (log intensity, higher = more binding, comparable within an allelic series)"
same,binding signal,[17],"9.04 upbm affinity estimate (log intensity, higher = more binding, comparable within an allelic series)"
same,binding signal,[18],"8.9 upbm affinity estimate (log intensity, higher = more binding, comparable within an allelic series)"
same,binding signal,[19],"8.96 upbm affinity estimate (log intensity, higher = more binding, comparable within an allelic series)"
same,binding signal,[20],"9.01 upbm affinity estimate (log intensity, higher = more binding, comparable within an allelic series)"
